Experimental data taken from PubChem BioAssay AID504423 (Broad Institute, 2011).
In all, about 340,000 compounds went through this assay and about 260 (0.076%) were called active.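 Rule for the calls: active = highest replicate inhibition at or above 60% at 9 µM, even if other replicates fall short; inactive = all replicates below 60% inhibition.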 Shown is part of a subset that was picked to be rich in actives.

system: Kaposi's sarcoma herpesvirus LANA C-terminal domain (residues 932-1162) DNA binding; assay: blockers of LANA C-terminal domain DNA interaction – biochemical, fluorescence polarization, FAM-LBS DNA, MBP-C-LANA, single point, primary screen (AID 504423); conditions: at 9 µM, stronger effect = higher value;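 note: 0% = neutral control wells and 100% = 4 µM acridine orange control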

inhibition, inactive:
Cc1ccc2c(c1)N(CC(=O)N1CCCc3ccccc31)C(=O)C(C)O2 (centres undefined) 2.64%
O=C(COC(=O)COc1cccc(F)c1)NCC1CCCCC1 -1.07%
c1ccc(CSc2ncnc3c2sc2nc(N4CCOCC4)c4c(c23)CCCC4)cc1 0.637%
CCCN(C(=O)COC(=O)CNS(=O)(=O)c1ccc(NC(C)=O)cc1)C1CCS(=O)(=O)C1 (centres undefined) -0.76%
COc1ccc2c(c1)c1ncn(Cc3ccccn3)c(=O)c1n2C -1.99%
CCOc1cc(C(=O)Nc2c(C)ccc3nsnc23)cc(OCC)c1OCC -1.85%
CCOC(=O)C1=C(O)/C(=C/c2ccc(OCC(=O)Nc3ccc(C)cc3)cc2)N=C1C 0.825%
CCOc1ncccc1C(=O)NCCc1ccc(OC)cc1 0.452%
Cc1cc(C)c(S(=O)(=O)c2ccc(F)cc2C)c(=O)[nH]1 -0.026%
CCCN(CC(=O)Nc1ccc(OC)c(OC)c1)CC(=O)Nc1ccc(F)c(F)c1F 3.86%
Cc1ccc2c(=O)oc(N(C)C)nc2c1 0.463%
Cc1cc([N+](=O)[O-])nn1CC(=O)Nc1ccc(Cc2ccncc2)cc1 0.568%
Cc1cc(NC(=O)/C=C/C(=O)N(c2ccccc2C)C(C(=O)NC2CCCC2)c2ccc(F)cc2)no1 (centres undefined) 0.894%
C=CCNC(=S)NNC(=O)c1ccc(Br)o1 0.832%
COc1ccc(/C(=N\O)c2nccc3cc(OC)c(OC)cc23)cc1OC 0.0523%
O=C(c1ccco1)N(Cc1nc2ccccc2c(=O)[nH]1)C1CCCC1 1.54%
CCC(=O)OCc1c(C(F)(F)F)nn(C)c1Oc1cccc(C(F)(F)F)c1 0.811%
O=C1CCCc2c1[nH]c1ccc(Br)cc21 -0.926%
CN1CCC2(CC1)NC(=O)NC2=O 0.656%
CCOc1ccccc1N1CCN(C(=O)c2ccc3[nH]c(C)c(C)c3c2)CC1 -1.79%
O=C(NCCCc1ccccc1)C(=O)c1c[nH]c2ccccc12 1.71%
O=C1OC(Oc2ccc(Br)cc2)(c2ccccc2)c2ccccc21 (centres undefined) -1.96%
O=C(CSc1ccsc1[N+](=O)[O-])N1CCCCC1 1.32%
CCCOc1ccc(Cc2c(O)nc(N)[nH]c2=O)cc1C 3.16%
